High-throughput results as filed in PubChem.
An excerpt weighted towards active compounds, which were near 2.9% of everything screened.
proKLK7 act = activators of human kallikrein-7 zymogen; P49862; purified proKLK7, EDANS-DABCYL substrate fluorescence; 100% is mature enzyme control, 0% vehicle; activation, % at 7 µM; hit rate 0.9% among 370,000; AID 652039;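 active means activation above the mean of all tested compounds plus 3 SD, computed per campaign excluding outliers beyond control limits, cut at about 13% in these data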
FAS TE block = FAS thioesterase (human) inhibition; P49327; recombinant FAS-TE, OMFH fluorogenic substrate, fluorescence endpoint; inhibition, % at 15 µM; hit rate 0.67% among 360,000; AID 602261;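 active means compounds whose normalised, plate-corrected inhibition of enzyme fluorescence in the single-dose primary screen is 50% or more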;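 further: 0% = DMSO with enzyme and 100% = substrate without enzyme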
Target sequence (P49327 whole entry, looked up): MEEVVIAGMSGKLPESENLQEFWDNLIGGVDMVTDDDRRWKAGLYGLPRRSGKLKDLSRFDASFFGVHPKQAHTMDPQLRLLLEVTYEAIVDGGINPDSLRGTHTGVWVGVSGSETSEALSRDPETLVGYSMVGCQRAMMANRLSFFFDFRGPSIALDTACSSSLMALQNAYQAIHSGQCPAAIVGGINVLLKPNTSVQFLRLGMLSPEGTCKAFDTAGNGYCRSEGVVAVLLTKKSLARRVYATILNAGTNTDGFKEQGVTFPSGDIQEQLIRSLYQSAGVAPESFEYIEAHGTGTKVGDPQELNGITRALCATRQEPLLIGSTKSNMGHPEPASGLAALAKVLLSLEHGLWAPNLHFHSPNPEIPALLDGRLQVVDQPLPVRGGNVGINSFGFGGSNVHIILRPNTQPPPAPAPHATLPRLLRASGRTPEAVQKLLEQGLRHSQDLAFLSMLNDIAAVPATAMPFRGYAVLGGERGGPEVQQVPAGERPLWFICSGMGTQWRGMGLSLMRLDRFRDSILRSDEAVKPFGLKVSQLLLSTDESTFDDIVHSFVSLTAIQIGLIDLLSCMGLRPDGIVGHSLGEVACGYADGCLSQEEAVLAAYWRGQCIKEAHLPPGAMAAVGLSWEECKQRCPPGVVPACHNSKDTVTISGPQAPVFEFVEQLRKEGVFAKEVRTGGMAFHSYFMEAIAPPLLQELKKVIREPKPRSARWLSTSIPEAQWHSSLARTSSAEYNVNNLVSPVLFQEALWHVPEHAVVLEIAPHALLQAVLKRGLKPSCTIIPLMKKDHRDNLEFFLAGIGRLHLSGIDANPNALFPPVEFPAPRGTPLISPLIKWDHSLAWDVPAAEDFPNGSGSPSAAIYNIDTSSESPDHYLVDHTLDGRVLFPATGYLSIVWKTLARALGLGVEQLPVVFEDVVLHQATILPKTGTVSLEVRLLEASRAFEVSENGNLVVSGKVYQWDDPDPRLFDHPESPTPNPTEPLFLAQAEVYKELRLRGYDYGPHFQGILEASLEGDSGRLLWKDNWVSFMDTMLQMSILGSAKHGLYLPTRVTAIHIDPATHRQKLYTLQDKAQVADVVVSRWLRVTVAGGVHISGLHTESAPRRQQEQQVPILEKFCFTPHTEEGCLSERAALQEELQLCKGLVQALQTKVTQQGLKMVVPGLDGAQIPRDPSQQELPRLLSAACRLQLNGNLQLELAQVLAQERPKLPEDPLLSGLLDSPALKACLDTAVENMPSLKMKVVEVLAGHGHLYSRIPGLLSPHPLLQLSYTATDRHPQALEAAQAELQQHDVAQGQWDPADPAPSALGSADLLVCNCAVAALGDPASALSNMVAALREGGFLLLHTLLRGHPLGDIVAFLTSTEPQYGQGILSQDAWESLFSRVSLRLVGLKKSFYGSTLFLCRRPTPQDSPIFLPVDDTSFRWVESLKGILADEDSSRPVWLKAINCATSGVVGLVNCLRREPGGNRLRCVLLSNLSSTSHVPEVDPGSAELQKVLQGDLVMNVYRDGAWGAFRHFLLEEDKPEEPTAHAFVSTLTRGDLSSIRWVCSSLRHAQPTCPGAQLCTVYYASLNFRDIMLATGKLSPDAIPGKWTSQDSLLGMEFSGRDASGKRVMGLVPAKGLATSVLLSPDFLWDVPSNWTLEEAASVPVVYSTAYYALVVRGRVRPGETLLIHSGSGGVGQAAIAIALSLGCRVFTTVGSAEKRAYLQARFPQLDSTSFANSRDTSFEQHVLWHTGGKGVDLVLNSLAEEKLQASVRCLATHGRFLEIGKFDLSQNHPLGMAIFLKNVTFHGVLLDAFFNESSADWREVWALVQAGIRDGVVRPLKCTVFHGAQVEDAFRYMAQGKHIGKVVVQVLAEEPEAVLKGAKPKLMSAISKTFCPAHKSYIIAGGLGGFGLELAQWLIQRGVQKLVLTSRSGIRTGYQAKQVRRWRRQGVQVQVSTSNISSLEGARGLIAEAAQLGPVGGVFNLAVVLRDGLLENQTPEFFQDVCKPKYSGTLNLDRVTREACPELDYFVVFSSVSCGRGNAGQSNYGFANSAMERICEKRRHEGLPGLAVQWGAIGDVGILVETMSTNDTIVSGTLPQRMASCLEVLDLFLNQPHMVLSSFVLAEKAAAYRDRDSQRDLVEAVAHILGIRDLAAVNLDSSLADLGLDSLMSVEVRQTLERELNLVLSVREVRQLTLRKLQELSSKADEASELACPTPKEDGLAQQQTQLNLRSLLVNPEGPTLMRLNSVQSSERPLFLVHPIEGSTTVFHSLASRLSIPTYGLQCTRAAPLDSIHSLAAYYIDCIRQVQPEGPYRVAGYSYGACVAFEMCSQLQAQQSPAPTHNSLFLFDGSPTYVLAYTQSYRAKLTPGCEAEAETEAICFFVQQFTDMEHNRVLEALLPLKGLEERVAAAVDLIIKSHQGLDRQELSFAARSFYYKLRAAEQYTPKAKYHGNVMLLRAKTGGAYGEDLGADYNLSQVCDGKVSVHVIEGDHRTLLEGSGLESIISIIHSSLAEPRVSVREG
FXN GAA850 act = activators of GAA850 frataxin (FXN) promoter; HEK293 lucGAA850 FXN promoter luciferase reporter, 24 h; percent of 10 µM SAHA response; activation, % at 6 µM; hit rate 0.56% among 360,000; AID 540364;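 active means activation above the average of all compounds screened plus 3 SD, cutoff fixed separately per campaign, cut at about 7.5% in these data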;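 further: 0% = DMSO wells and 100% = 10 µM SAHA wells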
SMARCA2 activ = SMARCA2 function activation, primary screen | activation, % at 9.1 µM | MG213 cells, MMTV-luciferase reporter, dexamethasone, overnight | AID 652017 | hit rate 1% among 370,000; in the data active means activation above about 7.8%;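 further: 0% = vehicle wells and 100% = reference activator wells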
SMARCA2 act conf = confirmation of SMARCA2 (BRM) function activators; activation, % at 9.1 µM; MG213 cells, MMTV-luciferase with dexamethasone, luminescence, overnight; MG213 cells expressing E1A, Rb sequestered; DMSO wells 0%, reference activator 100%; AID 652260; shares compounds with SMARCA2 activ; hit rate 30% among 3,500;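 active means activation above its plate's cutoff, the mean activation of tested wells plus 3 SD, cut at about 7.9% in these data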
VP16 Luc act = GAL4-VP16 reporter activation counter-screen. shares compounds with SMARCA2 activ. HEK293 GAL4-VP16 pG5luc reporter, luciferase luminescence; scaled: DMSO wells 0%, SAHA wells 100%. activation, % at 9.1 µM. hit rate 41% among 3,500. AID 686939;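 active means activation above the solvent-only control well mean plus 3 SD, averaged across control plates, cut at about 5.2% in these data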
Active calls of the source: *; · = no result shown.

SMILES	proKLK7 act	FAS TE block	FXN GAA850 act	SMARCA2 activ	SMARCA2 act conf	VP16 Luc act
CCOc1ccc(NC(=O)c2nccnc2CO)cc1	0.0	-8.6	3.6	9.8*	4.0	9.8*
CC(=O)c1cccc(NC(=O)N2CCc3ccccc3C2)c1	-0.2	0.8	3.3	8.2*	4.2	7.8*
Cc1cc(NCCN2CCOCC2)c2ccc3ccccc3c2n1	-0.5	-13.5	0.5	11.2*	21.4*	3.0
COc1cccc(CNC(=O)CCC2CCCN(C(=O)c3ccc(C)nc3)C2)c1 (centres undefined)	-0.3	-2.6	-1.7	-2.2	·	·
Cc1ccc(C(=O)c2cc(C)sc2NC(=O)CN2CCN(C(=O)c3ccco3)CC2)cc1	-0.6	26.5	0.7	8.8*	-0.4	-0.3
CC(=O)Nc1ccc2c(c1)ncn2-c1ccccc1	0.7	-5.5	7.4	11.6*	15.7*	7.3*
c1ccc(-c2nnnn2-c2ccccc2)cc1	-0.3	-1.5	0.3	-1.8	·	·
Nc1ccc(C2(c3ccc(N)cc3)C(=O)Nc3ccccc32)cc1	-0.2	-7.0	1.1	-1.8	·	·
COc1cc2c(cc1NC(=O)c1ccco1)CCCC2	-0.5	5.9	6.1	10.3*	7.9*	11.2*
Nc1nc(-c2ccc(Cl)cc2)cs1	1.0	·	·	9.1*	7.3	1.4
COC(=O)CCCC1=CC2=C(c3ccccc3)C(=O)C(C)(OC(=O)C3CCCC3)C(=O)C2=CN1C1CCCCC1 (centres undefined)	0.4	11.6	-3.1	-1.1	·	·
CC(O)CNc1nc2c(c(=O)n(Cc3ccccc3)c(=O)n2C)n1C (centres undefined)	0.1	-1.8	-1.0	9.7*	-0.9	-0.2
Fc1ccc(/C=N/Nc2nccnc2Cl)cc1	0.1	-4.5	5.6	9.5*	8.4*	7.8*
OC1CCN(c2c3c(nc4cc(-c5cccc(F)c5)nn24)CCCC3)CC1	1.0	6.0	4.3	2.5	·	·
CCN1CCc2nc(NC(=O)c3ccc4c(c3)OCCO4)sc2C1	-0.9	-15.9	2.0	8.7*	6.8	10.7*
COC(=O)CSc1nnc(CCc2ccccc2)n1C	0.0	-4.0	1.1	-1.2	·	·
Cc1cc(C(=O)Nc2cnc3ccccc3c2)ccc1[N+](=O)[O-]	-0.2	-4.8	5.5	9.3*	5.1	8.5*
Cc1c(C)c2ccc(O[C@@H]3O[C@H](CO)[C@H](O)[C@H](O)[C@H]3O)cc2oc1=O	0.7	-2.3	0.1	-1.4	·	·
Cc1ccc(NC(=O)N2CCc3ccccc3C2)cc1	-0.6	0.3	4.5	8.9*	4.9	8.5*
CCC(C)NC(=O)CN(c1ccc2c(c1)OCO2)S(=O)(=O)c1c(C)n[nH]c1C (centres undefined)	-0.6	-5.7	0.2	-0.1	·	·
Cc1ccc(C)c(OCC(=O)OCC(=O)Nc2c(C)nn(-c3ccccc3)c2C)c1	-0.9	-6.9	-1.1	-2.0	·	·
COc1cc(C(=O)Nc2ccc3c(c2)OCO3)ccc1OCc1c(C)noc1C	1.4	4.8	0.6	8.4*	6.3	-0.3
CC(C)CCc1c(O)nc(SCC(C)C)[nH]c1=O	-0.7	-1.8	1.4	-4.3	·	·
COc1ccc(Nc2nc(N)c([N+](=O)[O-])c(NCCO)n2)cc1	0.5	-3.8	2.8	0.1	·	·
O=C(Nc1ccc(-c2nc3ccccc3[nH]2)cc1)c1ccc2c(c1)OCO2	1.6	0.9	0.7	18.9*	13.4*	4.1
SMILES	proKLK7 act	FAS TE block	FXN GAA850 act	SMARCA2 activ	SMARCA2 act conf	VP16 Luc act
CN1CCN(c2ccc(NC(=O)c3ccc([N+](=O)[O-])o3)cc2Cl)CC1	0.3	10.3	1.7	-4.5	·	·
COCc1ccc(C(=O)N(C)CC2CCCN(CCc3ccc(OC)cc3)C2)o1 (centres undefined)	0.0	-1.8	2.5	9.8*	4.0	4.8
COc1cccc(NC(=O)/C=C/c2ccccc2[N+](=O)[O-])c1	-0.3	8.1	5.0	10.5*	8.8*	14.9*
CNC(=O)C[C@H]1C(=O)N(Cc2ccccc2)C[C@@H]1C	0.2	-7.3	1.0	-0.2	·	·
NNC(=O)CSc1cccc2cccnc12	-4.5	-11.9	1.2	-1.1	·	·
Cc1ccc(-n2ncc(N(C)C)c(Cl)c2=O)cc1	0.2	-4.8	-1.4	1.5	·	·
Cc1ccc(NC(=O)COC(=O)CNC(=O)C2CCCCC2)c(Br)c1	0.2	-2.0	0.1	1.8	·	·
CC1(C)Cc2c(sc3nc(N/N=C/c4ccccc4)[nH]c(=O)c23)CO1	-0.2	-4.8	2.9	-3.4	·	·
Cc1ccc(C(=O)Nc2nc3ccccc3c(=O)s2)cc1	0.8	-4.3	1.6	17.2*	6.6	6.3*
CN(C)CCCn1c2c3ccccc3ccc2c2oc(=O)c3ccccc3c21	-95.5	1.1	4.1	12.3*	54.1*	2.7
CCOC(=O)CNC(=O)c1ccc(Cl)s1	-0.6	-4.2	-0.7	-2.4	·	·
CCOC1=C2[C@@H](CN(S(=O)(=O)c3ccc(C)cc3)[C@H]2c2cccc3ccccc23)[C@H]2C(=O)NC(=O)[C@H]2C1	0.8	12.7	·	-0.1	·	·
Cc1occc1-c1nnc(SCC(=O)Nc2nc(C(C)(C)C)cs2)o1	0.2	0.4	0.2	-0.8	·	·
COc1ccccc1NC(=O)C(=O)/C=C(\O)c1ccccc1	0.5	9.3	2.0	10.3*	-1.0	0.3
CC(=O)Nc1ccc(NC(=O)c2cc(=O)c3cc(C)c(C)cc3o2)cc1	0.3	-7.3	-1.1	0.2	·	·
CCN(CC)CCCN(Cc1cc2cc3c(cc2[nH]c1=O)OCO3)C(=S)Nc1ccccc1OC	2.2	-3.1	-0.4	1.7	·	·
Cc1ccc(NC(=O)CN2C(=O)S/C(=C\c3cccn3-c3cccc(C(=O)O)c3)C2=O)cc1C	0.6	-0.8	-1.2	-2.8	·	·
O=C(Cn1cc(/C=C\[N+](=O)[O-])c2ccccc21)Nc1ccccc1	-3.7	-14.9	1.7	17.0*	10.0*	0.8
O=C(O)C1CCCCC1C(=O)Nc1ccc(-c2ccccc2)cc1 (centres undefined)	-0.1	-3.4	-1.0	11.6*	1.2	-0.9
Cc1ccc(N/N=C/C=C/c2ccco2)cc1	-0.9	8.9	4.4	7.7	·	·
CC(C)(C)c1ccc(-c2nnc3n2N=C(c2ccc(-c4ccccc4)cc2)CS3)cc1	0.8	·	·	-1.2	·	·
CC(C)NC(=O)c1ccc(N(Cc2ccccc2)S(C)(=O)=O)cc1	0.3	-2.0	3.7	-1.6	·	·
CC1(C)Cc2cccc(OCC(=O)Nc3ccccc3C(F)(F)F)c2O1	0.2	6.8	0.7	-0.6	·	·
C[C@@H]1ON(C)[C@H]2C[C@H]3c4[nH]c5cccc(Br)c5c4CCN3C(=O)[C@@H]12	0.5	·	·	3.8	·	·
c1ccc2[nH]c(-c3ccc4c(c3)OCO4)nc2c1	0.1	-5.0	2.8	8.1*	22.4*	11.8*
CCOC(=O)c1sc(NC(=O)Cc2ccc(F)cc2)nc1C	-0.2	-0.6	0.2	8.4*	3.6	3.6
